In PubChem BioAssay (EPA / NIEHS):
Several values for one entry are separate records, joined by “and”; a condition that tells them apart may be missing. Identical values can stand only once. More than one record can exist for a structure, and the calls need not agree. Activity calls are given as the source filed them. How the source made its calls: active means hit-call score of the fitted dose curve at least 0.9, where 1 is the maximum; inactive means score below 0.9.

Read-out: Interferon-inducible T-cell alpha chemoattractant (ITAC), CXCL11 (gene 6373)
Assay: BSK_BE3C_ITAC: BioMAP Diversity Plus: BE3C Assay for Interferon-inducible T-cell alpha chemoattractant (ITAC) Biomarker Activity (AID 2284279)
Details: primary human bronchial epithelial cells
How it was run: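 ELISA read-out of I-TAC after 24 h chemical dosing of human lung primary bronchial epithelial cells; gain-of-signal fit vs DMSO baseline. Parallel SRB total-protein staining (0.1% SRB, 10% TCA fixation, 560 nm) assessed cytotoxicity.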

Row | Compound | AC50 | outcome
1 | O=C(O)C(F)(F)C(F)(F)C(F)(F)C(F)(F)C(F)(F)C(F)(F)C(F)(F)C(F)(F)F | 49.1 µM (active) and 56 µM (active) | –
2 | O=C(O)C(F)(F)C(F)(F)C(F)(F)C(F)(F)C(F)(F)F | – | inactive
3 | COc1ccc(O)c(C(C)(C)C)c1 | – | inactive
4 | NS(=O)(=O)C(F)(F)C(F)(F)C(F)(F)C(F)(F)C(F)(F)C(F)(F)C(F)(F)C(F)(F)F | 43.2 µM (active) and 36.9 µM (active) | –
5 | O=C(O)C(F)(F)C(F)(F)C(F)(F)C(F)(F)C(F)(F)C(F)(F)C(F)(F)C(F)(F)C(F)(F)F | 12.8 µM (active) and 13.7 µM (active) | –
6 | O=S(=O)(O)C(F)(F)C(F)(F)C(F)(F)C(F)(F)C(F)(F)C(F)(F)F | – | inactive
7 | O=S(=O)(O)C(F)(F)C(F)(F)C(F)(F)C(F)(F)F | – | inactive

Read-out: Interleukin-8 (IL8), CXCL8 (gene 3576)
Assay: BSK_BE3C_IL8: BioMAP Diversity Plus: BE3C Assay for Interleukin-8 (IL8) Biomarker Activity (AID 2284280)
Details: primary human bronchial epithelial cells
How it was run: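 Primary human bronchial epithelial cells (BE3C system) were exposed to test chemical for 24 h, and IL-8 levels were then measured by ELISA. Activity was fitted in the positive (gain-of-signal) direction against a DMSO negative-control baseline.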

Row | Compound | AC50 | outcome
8 | O=C(O)C(F)(F)C(F)(F)C(F)(F)C(F)(F)C(F)(F)C(F)(F)C(F)(F)C(F)(F)F | 23.3 µM (active) and 24.3 µM (active) | –
9 | O=C(O)C(F)(F)C(F)(F)C(F)(F)C(F)(F)C(F)(F)F | – | inactive
10 | COc1ccc(O)c(C(C)(C)C)c1 | – | inactive
11 | NS(=O)(=O)C(F)(F)C(F)(F)C(F)(F)C(F)(F)C(F)(F)C(F)(F)C(F)(F)C(F)(F)F | 24.3 µM (active) and 11.4 µM (active) | –
12 | O=C(O)C(F)(F)C(F)(F)C(F)(F)C(F)(F)C(F)(F)C(F)(F)C(F)(F)C(F)(F)C(F)(F)F | 10.1 µM (active) and 14.2 µM (active) | –
13 | O=S(=O)(O)C(F)(F)C(F)(F)C(F)(F)C(F)(F)C(F)(F)C(F)(F)F | – | inactive
14 | O=S(=O)(O)C(F)(F)C(F)(F)C(F)(F)C(F)(F)F | – | inactive

Read-out: Epidermal growth factor receptor (EGFR), EGFR (gene 1956)
Assay: BSK_BE3C_EGFR: BioMAP Diversity Plus: BE3C Assay for Epidermal growth factor receptor (EGFR) Biomarker Activity (AID 2284281)
Details: primary human bronchial epithelial cells
How it was run: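 Human primary bronchial epithelial cells were exposed to compound for 24 h, and cell-surface EGFR was then quantified by ELISA. Activity was fitted in the positive direction against the DMSO vehicle baseline.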

Row | Compound | outcome | AC50
15 | O=C(O)C(F)(F)C(F)(F)C(F)(F)C(F)(F)C(F)(F)C(F)(F)C(F)(F)C(F)(F)F | inactive | –
16 | O=C(O)C(F)(F)C(F)(F)C(F)(F)C(F)(F)C(F)(F)F | inactive | –
17 | COc1ccc(O)c(C(C)(C)C)c1 | inactive | –
18 | NS(=O)(=O)C(F)(F)C(F)(F)C(F)(F)C(F)(F)C(F)(F)C(F)(F)C(F)(F)C(F)(F)F | – | 25.1 µM (active) and 38 µM (active)
19 | O=C(O)C(F)(F)C(F)(F)C(F)(F)C(F)(F)C(F)(F)C(F)(F)C(F)(F)C(F)(F)C(F)(F)F | inactive | 7.27 µM (active)
20 | O=S(=O)(O)C(F)(F)C(F)(F)C(F)(F)C(F)(F)C(F)(F)C(F)(F)F | inactive | –
21 | O=S(=O)(O)C(F)(F)C(F)(F)C(F)(F)C(F)(F)F | inactive | –

Read-out: KRT18 (gene 3875)
Assay: BSK_BE3C_Keratin818: BioMAP Diversity Plus: BE3C Assay for Keratin 818 Biomarker Activity (AID 2284282)
Details: primary human bronchial epithelial cells
How it was run: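 ELISA read-out of Keratin 8/18 in BE3C human bronchial epithelial cultures, 24 h post-dosing; positive-direction fit vs DMSO baseline.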

Row | Compound | AC50 | outcome
22 | O=C(O)C(F)(F)C(F)(F)C(F)(F)C(F)(F)C(F)(F)C(F)(F)C(F)(F)C(F)(F)F | 30 µM (active) and 47.6 µM (active) | –
23 | O=C(O)C(F)(F)C(F)(F)C(F)(F)C(F)(F)C(F)(F)F | – | inactive
24 | COc1ccc(O)c(C(C)(C)C)c1 | – | inactive
25 | NS(=O)(=O)C(F)(F)C(F)(F)C(F)(F)C(F)(F)C(F)(F)C(F)(F)C(F)(F)C(F)(F)F | 46.9 µM (active) and 48 µM (active) | –
26 | O=C(O)C(F)(F)C(F)(F)C(F)(F)C(F)(F)C(F)(F)C(F)(F)C(F)(F)C(F)(F)C(F)(F)F | 14.5 µM (active) | inactive
27 | O=S(=O)(O)C(F)(F)C(F)(F)C(F)(F)C(F)(F)C(F)(F)C(F)(F)F | – | inactive
28 | O=S(=O)(O)C(F)(F)C(F)(F)C(F)(F)C(F)(F)F | – | inactive

Read-out: Matrix Metallopeptidase 9 (MMP9), MMP9 (gene 4318)
Assay: BSK_BE3C_MMP9: BioMAP Diversity Plus: BE3C Assay for Matrix Metallopeptidase 9 (MMP9) Biomarker Activity (AID 2284283)
Details: primary human bronchial epithelial cells
How it was run: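 Endpoint is the ELISA MMP-9 signal in human primary bronchial epithelial cultures taken 24 h after chemical dosing. DMSO serves as negative control and baseline, with gain-of-signal fitting.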

Row | Compound | AC50 | outcome
29 | O=C(O)C(F)(F)C(F)(F)C(F)(F)C(F)(F)C(F)(F)C(F)(F)C(F)(F)C(F)(F)F | 54 µM (active) and 56.6 µM (active) | –
30 | O=C(O)C(F)(F)C(F)(F)C(F)(F)C(F)(F)C(F)(F)F | – | inactive
31 | COc1ccc(O)c(C(C)(C)C)c1 | – | inactive
32 | NS(=O)(=O)C(F)(F)C(F)(F)C(F)(F)C(F)(F)C(F)(F)C(F)(F)C(F)(F)C(F)(F)F | 30 µM (active) | –
33 | O=C(O)C(F)(F)C(F)(F)C(F)(F)C(F)(F)C(F)(F)C(F)(F)C(F)(F)C(F)(F)C(F)(F)F | 15.1 µM (active) and 17.4 µM (active) | –
34 | O=S(=O)(O)C(F)(F)C(F)(F)C(F)(F)C(F)(F)C(F)(F)C(F)(F)F | – | inactive
35 | O=S(=O)(O)C(F)(F)C(F)(F)C(F)(F)C(F)(F)F | – | inactive

Read-out: Plasminogen activator inhibitor-1 (PAI1), SERPINE1 (gene 5054)
Assay: BSK_CASM3C_PAI1: BioMAP Diversity Plus: CASM3C Assay for Plasminogen activator inhibitor-1 (PAI1) Biomarker Activity (AID 2284284);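 further: PAI-1 protein level measured by ELISA 24 h after dosing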
Details: primary human coronary artery smooth muscle cells

Row | Compound | outcome
36 | O=C(O)C(F)(F)C(F)(F)C(F)(F)C(F)(F)C(F)(F)C(F)(F)C(F)(F)C(F)(F)F | inactive
37 | O=C(O)C(F)(F)C(F)(F)C(F)(F)C(F)(F)C(F)(F)F | inactive
38 | COc1ccc(O)c(C(C)(C)C)c1 | inactive
39 | NS(=O)(=O)C(F)(F)C(F)(F)C(F)(F)C(F)(F)C(F)(F)C(F)(F)C(F)(F)C(F)(F)F | inactive
40 | O=C(O)C(F)(F)C(F)(F)C(F)(F)C(F)(F)C(F)(F)C(F)(F)C(F)(F)C(F)(F)C(F)(F)F | inactive
41 | O=S(=O)(O)C(F)(F)C(F)(F)C(F)(F)C(F)(F)C(F)(F)C(F)(F)F | inactive
42 | O=S(=O)(O)C(F)(F)C(F)(F)C(F)(F)C(F)(F)F | inactive
